Results as given in PubChem BioAssay.

Assay: HepG2 cell viability effects, profiling panel, calcein-AM fluorescence, 48 h, basal (AID 1164); further: test concentration not given here
Settings: higher = more signal
Work on `CN1C(=O)[C@]2(CCC(=O)OC(C)(C)C)N=C(c3ccc(OCCCO)cc3)O[C@@H]2c2ccccc21` yielded a z-score of -0.54.
Compound `CC(c1ccccc1)C(O)C1C=CC2C(=O)N(c3ccccc3)C(=O)C2N1Nc1ccc(C#N)cc1` (stereo unspecified) has a z-score of 1.49.
`COCCOC(=O)N1C(=O)[C@@]2(c3cc(C#CCCO)ccc31)[C@H](C(=O)N1CCN(c3ncccn3)CC1)[C@H]1C(=O)O[C@H](c3ccccc3)[C@H](c3ccccc3)N1[C@@H]2c1ccc(O)cc1` showed a z-score of 1.54.
With `C#CCN(C/C=C/c1ccccc1)[C@H](CO[Si](C)(C)C(C)(C)C)c1ccccc1` the z-score was -0.676.
Work on `NCCCC[C@@H]1NC(=O)[C@H]2C[C@@H](C(=O)O)[C@@H](c3cccc(OCCO)c3)N2C1=O` yielded a z-score of 0.274.
With `[N-]=[N+]=NCc1ccccc1C[C@]1(C(=O)N2CCCCC2)N=C(c2ccc(OCCCO)cc2)O[C@H]1c1ccccc1` the z-score was -0.923.
In the case of `CCCCC(=C=CC[C@H](O)c1ccc(OCCO)cc1)C[C@H](O)c1ccccn1`, the z-score is reported as 0.701.
In the case of `CN(C)C(=O)[C@@]1(CCS(=O)(=O)c2ccccc2)N=C(c2ccc(OCCCO)cc2)O[C@H]1c1ccccc1N=[N+]=[N-]`, the z-score is reported as 1.27.
Work on `[N-]=[N+]=NCc1ccccc1[C@@H]1OC(c2ccc(OCCCO)cc2)=N[C@]1(Cc1ccccc1)C(=O)NCc1ccccc1` yielded a z-score of 0.293.
For `O=C(NCCO)C1=C[C@H](Oc2ccccc2I)[C@@H](O)[C@H](NCc2ccc(F)cc2)C1`, the z-score was -0.793.
Work on `COc1ccc([Si](C)(C)[C@@H]2[C@@H](CC(=O)N(CCO)Cc3ccccc3)O[C@]3(C(=O)N(Cc4ccc(N5CCC5=O)cc4)c4ccccc43)[C@H]2C)cc1` yielded a z-score of -1.34.
Compound `O=C1NC(=O)C2C1C=CC(C(O)c1cccc(O)c1)N2Nc1ccc(Cl)cc1Cl` (stereo unspecified) has a z-score of -1.13.
In the case of `CC(C)C[C@@H]1NC(=O)C([C@@H](C)OCc2ccccc2)NC(=O)[C@@]23C(=O)N[C@@H](Cc4ccccc4)C2[C@H](C)[C@@]2(C)O[C@H]2C3/C=C/CC/C=C/CNC1=O` (stereo partly specified), the z-score is reported as 0.0538.
With `COc1ccc([Si](C)(C)[C@H]2[C@H](CCO)O[C@@]3(C(=O)N(Cc4ccc(N5CCOC5=O)cc4)c4ccccc43)[C@@H]2C)cc1` the z-score was -0.591.
`COc1ccc(CCNC(=O)[C@@]2(Sc3ccc(C)cc3)CC(=O)N(Cc3cc(C(F)(F)F)cc(C(F)(F)F)c3)[C@@H]2c2ccc(CO)cc2)cc1` gave a z-score of -0.29.
Work on `CCCCC(O)C1C=CC2C(=O)NC(=O)C2N1Nc1ccc(Cl)cc1Cl` (stereo unspecified) yielded a z-score of -2.39.
With `CO[C@H]1O[C@H](CO)[C@@H](OC(=O)Nc2ccc3c(c2)OCO3)[C@@H]2OC(=O)[C@@H](Cc3ccccc3)C/C=C/C[C@H](Cc3ccccc3)C(=O)O[C@@H]12` the z-score was 0.843.
`CN(C)C(=O)[C@]1(Cc2ccccc2CN=[N+]=[N-])N=C(c2ccc(OCCCO)cc2)O[C@@H]1c1ccccc1N=[N+]=[N-]` gave a z-score of -0.923.
In the case of `O=C1OCCC=C[C@H]2OC34C=CCN(CCN5CCOCC5)C(=O)[C@H]3N(CCCO)C(=O)[C@@H]4C12` (stereo partly specified), the z-score is reported as 0.127.
`C=CCNC(=O)[C@@H]1[C@H]2C(=O)O[C@H](c3ccccc3)[C@H](c3ccccc3)N2[C@H](c2ccccc2OCCO)[C@@]12C(=O)N(C(=O)OCCOC)c1ccc(C#CCCO)cc12` showed a z-score of 1.53.
In the case of `C=CCC(OC(C)=O)[C@@H]1[C@@H](N(Cc2cccc3ccccc23)C(=O)c2cccc3ccccc23)c2cc(OCCCO)ccc2N1C(=O)Cc1ccc2ccccc2c1` (stereo partly specified), the z-score is reported as -0.663.
`C=C(COC)/C(=C/C[C@@H](OC(C)=O)c1ccccc1OCCO)c1cc(C(=O)OC)ccc1OC` gave a z-score of 0.5.
Compound `COCC(=C=CC[C@@H](O)c1cccc(OCCO)c1)C[C@@H](O)COCc1ccccc1` has a z-score of 1.41.
With `CCCCC=C[C@@H](NC(=O)c1ccc(C(F)(F)F)cc1)c1ccccc1` the z-score was -0.63.
`COC(=O)[C@]1(CO)N=C(c2ccc(OCCCO)cc2)O[C@@H]1c1ccccc1CN=[N+]=[N-]` showed a z-score of 0.422.
With `COC(=O)[C@@]1(Cc2ccc(OC)cc2)[C@H]2c3cc(C(=O)N4CCCC4)n(CCc4ccc(OC)c(Br)c4)c3C[C@H]2CN1C(=O)c1ccccc1` the z-score was 0.347.
With `COCCOC(=O)N1C(=O)[C@@]2(c3cc(C#CCC(C(=O)OC)C(=O)OC)ccc31)[C@H](C(=O)N1CCc3cc(OC)c(OC)cc3C1)[C@H]1C(=O)O[C@H](c3ccccc3)[C@H](c3ccccc3)N1[C@@H]2c1ccc(O)cc1` the z-score was 0.391.
`CCC(CC)C(O)C1C=CC2C(=O)N(C)C(=O)C2N1N1CCCCC1` (stereo unspecified) gave a z-score of -0.502.
With `COc1cc2c(cc1O)C(c1ccc(CN3CCCC3)cc1)N(Cc1ccc([N+](=O)[O-])o1)CC2` (stereo unspecified) the z-score was 0.0023.
`COc1cc(OC)c(C(O)C2C=CC3C(=O)N(c4ccccc4)C(=O)C3N2Nc2ccccc2F)cc1Br` (stereo unspecified) gave a z-score of 0.302.
Work on `NC(=O)N1C(=O)C2C(C1=O)C1C=C(CCCO)C2C(c2ccc(CN3CCCC3)cc2)N1Cc1cccc(OC(F)(F)F)c1` (stereo unspecified) yielded a z-score of -0.215.
`CC(C)C[C@H]1NC(=O)[C@@]23C(=O)N[C@@H](Cc4ccccc4)C2[C@H](C)[C@@]2(C)O[C@H]2C3/C=C/C/C=C\CNC(=O)[C@@H]2CCCN2C1=O` (stereo partly specified) showed a z-score of -0.54.
In the case of `COC(=O)[C@@]1(Cc2ccc(F)cc2)[C@H]2c3cc(C(=O)N(C)C)n(CCn4cc([N+](=O)[O-])nc4C)c3C[C@H]2CN1C(=O)c1ccccc1`, the z-score is reported as 0.346.
Compound `C=CC[C@]1(C(=O)NCCCOC)N=C(c2ccc(OCCCO)cc2)O[C@H]1c1ccccc1` has a z-score of -1.1.
Compound `COCCOC(=O)N1C(=O)[C@@]2(c3cc(C#CC4=CCCCC4)ccc31)[C@H](c1ccccc1OCCO)N1[C@H](c3ccccc3)[C@H](c3ccccc3)OC(=O)[C@H]1[C@@H]2C(N)=O` has a z-score of -2.29.
`CC(C)C[C@@H]1NC(=O)[C@@]23C(=O)N[C@@H](Cc4ccccc4)C2[C@H](C)[C@@]2(C)O[C@H]2C3/C=C/C/C=C\CNC(=O)[C@@H](CC(C)C)NC1=O` (stereo partly specified) gave a z-score of -0.293.
